Data: PubChem BioAssay AID2069 (Sanford-Burnham Center for Chemical Genomics, 2009)
In all, about 1,200 compounds went through this assay and about 210 (18%) were called active. A selection follows. A number with no mark means an inactive call. Rule as the data show it: active = inhibition above about 30%; inactive = the rest.

Assay: HTRF signal interference by compounds, confirmation, artefact control for SUMOylation inhibitor project, biochemical, uHTS (AID 2069)
Conditions: HTRF interference counterscreen, fluorescence, at 35 µM, hits give high values
With `CCN(CC)C(=O)C1CCCN(C(=O)Nc2ccc3nsnc3c2)C1` (stereo not given) the inhibition was 17.5%. For `Cc1nn2cc(-c3ccccc3)nc2[nH]c1=O`, the inhibition was 62.4% (active). `CN(c1ccccc1)c1cc(=O)[nH]c(=O)[nH]1` gave an inhibition of 0.55%. Compound `CC1(OC(=O)c2cccs2)C(=O)C=C2C=C3CCCN3C=C2C1=O` (stereo not given) has an inhibition of 7.4%. With `COc1cc(NC(=O)c2cnc(N)s2)cc(C(=O)Nc2cccc(C(F)(F)F)c2)c1` the inhibition was 8.1%. `CCOc1cc2c(C#N)c(N3CCCCC3)nc(N)c2c(N)n1` showed an inhibition of 20.6%. `Nc1c(C(=O)Nc2ccc(Br)cc2)sc2nc(-c3ccco3)ccc12` gave an inhibition of 28.9%. With `COc1ccc(-c2ccnc3nc(/N=C/N(C)C)nn23)cc1` the inhibition was 44.7% (active). In the case of `COc1ccc(C(=O)N2CCC(O)(c3ccc(F)cc3)CC2)cc1OC`, the inhibition was 39% (active). `O=C(O)c1cc(Cl)c(Cl)cc1C(=O)Nc1cccc2ncccc12` gave an inhibition of 2.4%. In the case of `CC(=O)c1ccc(NC(=O)Nc2cccnc2)cc1`, the inhibition was 41.8% (active). In the case of `Cc1nnc(Sc2cc(NCCCO)c([N+](=O)[O-])c3nonc23)s1`, the inhibition was -3.2%. `O=[N+]([O-])c1cc2c(cc1/C=N/n1c(-c3ccccn3)n[nH]c1=S)OCO2` gave an inhibition of 0.15%. Work on `Cc1ccccc1NC(=O)CN1C(=O)S/C(=C\c2ccc(-c3cc(C(=O)O)ccc3C)o2)C1=O` yielded an inhibition of 28.9%. With `CN(C)S(=O)(=O)c1cccc(-c2nn(-c3ccccc3)cc2/C=C2\SC(=S)NC2=O)c1` the inhibition was -4%. With `COc1ccc(-n2nc3cc(C)c(N)c(Br)c3n2)cc1` the inhibition was -14.3%. For `O=C1c2nc3cc(-c4ccco4)[nH]n3c(=O)c2CN1C1CCCCC1`, the inhibition was 29.8%. `O=[N+]([O-])c1cc([N+](=O)[O-])c2nonc2c1Nc1ccc(O)cc1` gave an inhibition of -10.7%. `Cc1[nH][nH]c(=O)c1C(c1c(C)[nH][nH]c1=O)c1cn(Cc2cccc3ccccc23)c2ccccc12` gave an inhibition of -32.7%. `Cc1ccc(C2Nc3cccc4cccc(c34)N2)s1` gave an inhibition of -32.4%. Compound `O=C(Nc1cccnc1)c1cc2cc(Br)ccc2oc1=O` has an inhibition of -1.65%. For `COc1ccc2oc(=O)c(/C(C)=N/NC(=O)c3ccncc3)cc2c1`, the inhibition was 18.8%. Compound `Cc1ccc2nsnc2c1NC(=O)c1ccc(-c2cc(Cl)ccc2Cl)o1` has an inhibition of 20.6%. In the case of `CN(C)c1cc(N/N=C\c2ccccc2)nc(N(C)C)n1`, the inhibition was 22.4%. For `CCN(CC)S(=O)(=O)c1ccc(C)c(NC(=O)CSc2ncc(C(F)(F)F)cc2Cl)c1`, the inhibition was -6.95%. `O=C1NC(=Nc2ccc3ccccc3c2)S/C1=C/c1ccco1` showed an inhibition of 9.5%. In the case of `Cc1ccc(NC(=O)c2ccccc2OCC(=O)Nc2cccc(Cl)c2C)nc1`, the inhibition was 7.7%. Work on `COc1ccccc1NC(=O)Cn1nc(C)n2cccc2c1=O` yielded an inhibition of -4.55%. `C[n+]1cccc2ccc3c(c21)OC(N)=C(C#N)C3c1ccccc1` (stereo not given) gave an inhibition of -12.1%. Compound `CC(=O)Nc1ccc(NC(=O)Cn2c(-c3ccc(F)cc3)cnc2SCC(=O)Nc2c(C)cccc2C)cc1` has an inhibition of -6.5%. `O=C(N/N=C/c1ccc(O)c2ncccc12)c1cccc(Br)c1` gave an inhibition of -4.25%. In the case of `Cc1cc(/C=N/n2c(COc3ccccc3C)nc3ccccc3c2=O)c(O)c([N+](=O)[O-])c1`, the inhibition was -15.5%. For `CC(=O)Nc1ccc(S(=O)(=O)Nc2nc3ccccc3nc2Nc2ccc3ccccc3c2)cc1`, the inhibition was 18.6%. For `Fc1cccc(-n2c(-c3cccs3)nc3nc4ccccc4nc32)c1`, the inhibition was 30.1% (active). `O=C1NC(=Nc2ccc(O)cc2)S/C1=C\C=C\c1ccco1` showed an inhibition of 8.5%. For `Cc1c(CC(=O)N2CCN(C(=O)C3COc4ccccc4O3)CC2)c(=O)oc2c(C)c(O)ccc12` (stereo not given), the inhibition was 66.6% (active). Work on `C#CCOc1ccc(/C=C2/C(=O)N(c3cccc(C(=O)O)c3)N=C2C)cc1OC` yielded an inhibition of -5.85%. In the case of `COc1ccccc1NC(=O)CSc1ccc2nnc(-c3ccccn3)n2n1`, the inhibition was -3.25%. `Cc1onc(-c2ccccc2Cl)c1C(=O)NCc1ccco1` showed an inhibition of 11.2%. `COc1ccc(S(=O)(=O)C(C#N)c2nc3ccccc3nc2N2CCCCC2)cc1` (stereo not given) showed an inhibition of -7.95%. With `O=[N+]([O-])c1ccc(O)c(/C=N/NC(=S)Nc2ccc(Cl)cc2Cl)c1` the inhibition was -23.9%. In the case of `CC1CCN(Cc2cc(=O)oc3cc(O)c(Cl)cc23)CC1`, the inhibition was 50.5% (active). `O=C(CCCN1C(=O)/C(=C/c2ccco2)SC1=S)Nc1ccccc1C(=O)O` showed an inhibition of 1.8%. For `Brc1ccc(OCCN2CCOCC2)cc1`, the inhibition was -8.15%. With `CC1=NN(c2ccccc2)C(=O)/C1=C/c1ccc(Cl)cc1` the inhibition was -10.2%.
